Screens (PubChem BioAssay)
SARS PLpro yeast: SARS-CoV PLP inhibition in yeast; S. cerevisiae expressing SARS-CoV PLpro, growth rescue; Potency, µM (highest dose often 32.9 µM), for inactives: top-dose activity, positive = growth rescue, usual class: activators; 330,000 compounds, 0.19% hits; calls by dose curve; also: 0% is about no effect; nearly all actives have a fitted effect of over 55% in size
Sm TGR inh: blocks Schistosoma mansoni thioredoxin glutathione reductase; purified TGR, DTNB reduction, TNB absorbance 405 nm; Q962Y6; 360,000 compounds, 3% hits; Potency, µM (doses to about 114 µM), without a hit: top-dose activity change, negative = inhibition, most hits filed as inhibitors; active = well fitted inhibition curve with a large enough effect; inconclusive = small, poorly fitted or top-dose-only effect; inactive = no such curve, though single readings can be large or run the other way; also: % is scaled to controls: 0 for no effect and ±100 for the full control effect; nearly all actives have a fitted effect of over 60% in size
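TGR 20 nM + NADPH 100 uM (dispensed conc.), cpd preinc 15 min RT; start with NADPH (500 uM addition) then DTNB (15 mM addition). Kinetic TNB absorbance, 405 nm filter. Four-parameter Hill fit across titration.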
Starred values were filed as active, the others as inactive; ? = inconclusive; · = no result shown. Rows were chosen to be rich in hits. Some 3% of all compounds tested hit in one or more screens of this group. Potency is read from the fitted curve at half-maximal effect.

SMILES	SARS PLpro yeast	Sm TGR inh
CC(C)(C)N1C(=O)c2ccc(C(=O)NCc3ccco3)cc2C1=O	-1.0%	25.1µM*
O=C(Nc1cccc(S(=O)(=O)NC2=NCCCCC2)c1)c1cc(-c2ccncc2)nc2ccccc12	-0.1%	4.0%
CC(C)N1CC(C(=O)Nc2ccccc2)CC1=O (centres undefined)	7.0%	0.0%
O=c1cc(-c2cccc3ccccc23)[nH][nH]1	?	-13.4%
Cn1cc(S(=O)(=O)c2ccccc2)c(=O)c2cc(F)c(N3CCN(c4ccccc4)CC3)cc21	·	-8.0%
COc1cc(-c2nnc(SCC(=O)N(C)C3CCCCC3)o2)cc(OC)c1OC	·	-8.1%
CCOc1ccc(C(=O)NCC(=O)N2CCC(C)CC2)cc1OCC	-4.4%	8.6%
CCOCCCNC(=O)c1c(NC(=O)c2cc(=O)c3cc(C)c(C)cc3o2)sc2c1CCC2	·	-3.9%
Cc1ccc(N(CC(=O)Nc2ccc(C)c(F)c2)S(=O)(=O)c2c(C)n[nH]c2C)cc1	·	11.7%
Cc1ccc(-c2nc(S(=O)(=O)c3ccc(C)cc3)c(SCC(=O)NC3CCCCC3)o2)cc1	·	2.3%
Cc1cccc(NC(=O)CCc2ccc(C)o2)c1	-2.5%	35.5µM*
CCn1nc(C)cc1C(=O)Sc1cccc(Br)c1	0.0%	5.62µM*
O=C(c1ccccc1)c1ccc2nc(-c3ccco3)c(-c3ccco3)nc2c1	-2.4%	·
CC(C)Cn1c(-c2ccco2)csc1=Nc1cccnc1	-0.7%	56.2µM*
Cc1ccccc1OCc1nc2c3cnn(-c4cccc(F)c4)c3ncn2n1	·	12.0%
O=C1CCCN1CCCNC(=S)Nc1ccc(Br)cc1Cl	-1.4%	14.1µM*
O=C(Nc1ccccc1)Nc1ccc(Oc2ncnc3cc(Cl)ccc23)nc1	1.0%	8.2%
O=C(O)CN1C(=O)c2cccc3c(Br)ccc1c23	1.2%	-32.9%
Cc1cccc(C)c1NC(=O)c1ccc2c(c1)nnn2C1CCCC1	·	4.8%
CC(C)SC1=NC(C)(C)C=C(/C=C/c2ccc(Cl)cc2Cl)N1	1.9%	15.8µM*
O=C1NC(=S)NC(=O)C1=Cc1ccc(Br)s1	17.9%	20µM*
CC(C)(C)c1ccc(OCC(=O)NCc2ccco2)c(Br)c1	-17.2%	10µM*
COCCn1nnnc1C(c1ccccc1OC)N1CCN(c2ccccc2)CC1 (centres undefined)	0.3%	-31.0%
COc1ccc(C2/C=C\CN(S(=O)(=O)c3ccc(C)cc3)[C@H](Cc3ccccc3)C(=O)N2Cc2ccc(F)cc2)cc1 (some centres undefined)	-3.2%	28.2µM*
COc1ccc(OC)c(S(=O)(=O)NCCc2sc(-c3ccc(C)cc3)nc2C)c1	·	0.7%
SMILES	SARS PLpro yeast	Sm TGR inh
Cc1ccc(-c2nc3ccc(Cl)cn3c2Nc2ccc3c(c2)OCCO3)o1	·	28.2µM*
Cc1ccc(NCc2ccc(O)c3ncccc23)cc1	-5.0%	?
Cc1cc(C)n(-c2nc(C)c(C)c(=O)n2CC(=O)Nc2ccc([N+](=O)[O-])cc2)n1	·	5.9%
CC1CCCN(S(=O)(=O)c2ccc(NC(=O)CNC3CCCC3)cc2)C1 (centres undefined)	0.4%	-1.4%
COc1cc(OC)c(NC(=O)C(NS(=O)(=O)c2cccc3nsnc23)c2ccccc2)cc1Cl (centres undefined)	·	-8.0%
COc1ccc(N(Cc2cc(=O)[nH]c3ccccc23)C(=O)CCl)cc1	2.0%	7.94µM*
CN(C)C(=O)c1c([N+](=O)[O-])ncn1C	-3.4%	-2.1%
Cc1c(CC(=O)NCCc2ccc(Cl)cc2)c(=O)oc2c(C)c3occ(C(C)(C)C)c3cc12	·	3.6%
CCOC(=O)c1ccccc1NC(=O)Cn1c(=O)n(CCC(=O)NCc2ccccc2OC)c(=O)c2ccccc21	·	-6.8%
Cc1ccc(/C=C2\C(=O)NC(=O)N2C)o1	1.9%	35.5µM*
Cc1ccc(CN2CCNC(=O)C2CC(=O)NCCCn2ncc3ccccc32)o1 (centres undefined)	1.1%	25.1µM*
Cn1cnc([N+](=O)[O-])c1C(=O)Nc1cccc([N+](=O)[O-])c1	-4.2%	4.5%
O=C(NCc1ccccc1F)C1CCN(Cc2cc3ccccc3n2Cc2cccc(Cl)c2)CC1	·	12.6µM*
COc1cc(OC)c(NC(=O)c2sc3nc4n(c(=O)c3c2C)CCCC4)cc1Cl	·	50.1µM*
